Rows were chosen to be rich in hits. Some 17% of all compounds tested hit in one or more screens of this group.
ClpP mod: qHTS Assay for Activators of ClpP | ATP-dependent Clp protease proteolytic subunit (Bacillus subtilis (strain 168)), P80244 | purified B. subtilis ClpP, FRET peptide cleavage, 20 min | Potency, µM (top dose mostly 57.5 µM), without a hit: top-dose activity change, negative = active | 340,000 compounds, 1.9% hits | AID 651965, 2013; active means well fitted falling curve with a large enough effect; inconclusive means small, poorly fitted or top-dose-only effect; inactive means no such curve, though single readings can be large or run the other way; further: the source files actives as falling curves though it sought activators and does not explain the sign; nearly all actives have a fitted effect of over 65% in size
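Purified B. subtilis ClpP, 10 microg/mL final in Tris/HCl pH8 with KCl, BSA, glycerol and Tween-20, cleaved an Abz/nitrotyrosine-quenched decapeptide. Fluorescence (ex 320, em 430) was read at 0 and 20 min at room temperature. Delta was normalized to 5.8 microM ADEP and DMSO/no-enzyme controls.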
TDP1 cell noCPT: qHTS for Inhibitors of human tyrosyl-DNA phosphodiesterase 1 (TDP1): qHTS in cells in absence of CPT. DT40 Tdp1-/- hTDP1 cells, no CPT, ATP luminescence, 48 h. Potency, µM (top dose mostly 46.2 µM), without a hit: at the top dose activity change, negative = growth inhibition, actives largely listed as inhibitors. 420,000 compounds, 15% hits. AID 686978, 2013; further: on the % scale 0 is the no-effect control and ±100 the full control effect; nearly all actives have a fitted effect of over 55% in size
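Chicken DT40 Tdp1-/- cells stably complemented with human TDP1 were seeded at 400 cells/well with DMSO in place of 20 nM camptothecin. After compound pinning, cells grew at least 48 hr at 37 °C; viability read by CellTiter-Glo luminescence.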
TDP1 cell CPT: growth inhibition of DT40 Tdp1-/-;hTDP1 cells with camptothecin (screen for TDP1 inhibitors); Potency, µM (highest dose often 46.2 µM), for the others: top-dose activity change, negative = growth inhibition, hits mostly inhibitors; 420,000 compounds, 12% hits; chicken DT40 Tdp1-/-;hTDP1 cells + 20 nM CPT, ATP luminescence, 48 h; AID 686979; further: on the % scale 0 is the no-effect control and ±100 the full control effect; nearly all actives have a fitted effect of over 55% in size
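Cell growth measured by CellTiter-Glo luminescence after a minimum 48 h, 37 C compound exposure with 20 nM CPT in Tdp1-knockout DT40 cells stably expressing hTDP1, seeded 400/well; qHTS titration format.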
TDP1 block: inhibitors of human tyrosyl-DNA phosphodiesterase TDP1 | Q9NUW8 | recombinant TDP1, AlphaScreen DNA substrate cleavage | Potency, µM (titrated, usually from 130 µM), for inactives: at the highest dose activity change, negative = inhibition, actives largely listed as inhibitors | 350,000 compounds, 0.28% hits | AID 485290; further: on the % scale 0 is the no-effect control and ±100 the full control effect; nearly all actives have a fitted effect of over 40% in size
Target sequence (Q9NUW8 whole entry, looked up): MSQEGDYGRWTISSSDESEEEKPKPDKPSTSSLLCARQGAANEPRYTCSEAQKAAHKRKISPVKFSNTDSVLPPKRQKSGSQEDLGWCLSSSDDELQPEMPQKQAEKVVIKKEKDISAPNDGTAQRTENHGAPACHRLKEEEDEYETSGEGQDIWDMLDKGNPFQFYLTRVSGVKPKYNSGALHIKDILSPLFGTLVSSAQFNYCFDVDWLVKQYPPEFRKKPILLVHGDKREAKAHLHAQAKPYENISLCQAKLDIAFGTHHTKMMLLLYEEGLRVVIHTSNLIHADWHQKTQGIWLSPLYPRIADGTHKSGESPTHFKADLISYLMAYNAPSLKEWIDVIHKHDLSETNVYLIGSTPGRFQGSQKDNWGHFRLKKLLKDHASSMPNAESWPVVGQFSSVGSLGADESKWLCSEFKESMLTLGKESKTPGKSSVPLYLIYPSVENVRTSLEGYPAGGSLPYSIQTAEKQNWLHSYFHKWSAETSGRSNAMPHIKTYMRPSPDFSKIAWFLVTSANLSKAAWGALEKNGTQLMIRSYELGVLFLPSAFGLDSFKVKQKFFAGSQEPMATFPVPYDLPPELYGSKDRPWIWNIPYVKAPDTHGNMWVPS
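Recombinant E. coli-expressed Tdp1 (1 nM) preincubated with compound 15 min at RT, then 5'-biotin/3'-phosphotyrosine-FITC DNA substrate (15 nM) added for 5 min. AlphaScreen beads (10 ug/ml) added, 10 min RT; tyrosine-FITC cleavage read as signal loss.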
* = called active by the depositor; ? = inconclusive; . = no result given; ! = a repeat was not active; [ ] = remark or other dose. Unless noted, the call rests on the fitted dose curve; in most records, active means well fitted curve in the direction sought with a large enough effect; inconclusive means small, poorly fitted or top-dose-only effect, or another doubt; inactive means no such curve, though single readings can be large; an effect the other way counts as inactive or inconclusive. Potency means the concentration at half of the fitted maximal effect.

SMILES | ClpP mod | TDP1 cell noCPT | TDP1 cell CPT | TDP1 block
Cn1cccc1C(C#N)c1cccc(F)c1C#N (stereo not given) | . | 18µM* | ? | 6%
CCC(Cc1ccccc1)NC(=O)c1cccc(Nc2nc3ccccc3nc2-n2nc(C)cc2C)c1 (stereo not given) | -7% | -22% | -27% | 0%
Cc1cccc(NC(=O)CNC(=O)COc2ccc(C(=O)c3ccc(F)cc3)cc2)c1C | 1% | 10µM* | 18µM* | 0%
CCOC(=O)C1=NNC(C(=O)c2ccc(Cl)cc2)C1c1ccc(OC)cc1 (stereo not given) | . | 18µM* | ? | 3%
O=C(CCNc1ccc(Cc2ccncc2)cc1)c1cccc([N+](=O)[O-])c1 | . | 16µM* | 18µM* | 7%
CN(c1ccc(OCC(=O)OCC(=O)NCc2ccco2)cc1)S(=O)(=O)c1ccc2ccccc2c1 | -4% | 18% | 2% | 0%
O=C(/C=C/c1cccs1)c1ccc(NC(=O)c2ccccc2F)cc1 | 0% | 12µM* | -23% | 0%
CCCCNC(=O)N1CCCC(C(=O)c2cc(C)c(OC)c(C)c2)C1 (stereo not given) | -16% | 16µM* | ? | .
CC(C)c1cc2c(c(O)c1O)[C@@]13CCCC(C)(C)C1CC2OC3=O (stereo not given in full) | -3% | 8.2µM* | 5.2µM* | .
CC1O[C@@H](O[C@H]2C(Oc3cc(O)c4c(=O)cc(-c5ccc(O)cc5)oc4c3)OC(CO)C(O)C2O)C(O)C(O)C1O (stereo not given in full) | . | -5% | 12% | 14%[56.1 µM]
CC(C)C(NC(=O)c1ccc(Cl)c([N+](=O)[O-])c1)C(=O)NCc1ccccn1 (stereo not given) | 5% | -7% | -2% | -1%
FC(F)Sc1ccc(NC(=S)NC(c2ccccc2)c2ccccc2)cc1 | -2% | 10µM* | 4.6µM* | 2%
Cc1ccc(C)c(CN2C(=O)c3ccccc3S(=O)c3ccc(C(=O)N4CCCCC4)cc32)c1 (stereo not given) | 0% | 16µM* | 16µM* | 6%
O=C(CCCN1C(=O)/C(=C/c2cccs2)SC1=S)NNC(=O)c1ccc(F)cc1 | 5% | ? | 26µM* | -1%
O=C(N/N=C/c1ccsc1)c1cc2ccccc2o1 | 0% | -3% | 7% | 79µM*
FC(F)C(F)(F)Oc1cccc(Nc2nccn3c(-c4ccc5ccccc5c4)cnc23)c1 | 4% | 23µM* | ? | .
CC(=O)N1c2ccc(S(=O)(=O)NCC3CCC(C(=O)NCc4ccc(C)cc4)CC3)cc2CC1C (stereo not given) | 0% | 15µM* | 21µM* | 3%
Cc1ccc(Nc2nc(N)nc(CN3CCN(C)CC3)n2)cc1C | . | . | . | 4%
OC[C@@H]1CN(Cc2ccco2)C[C@H](n2cnc3c(NCc4ccncc4)ncnc32)O1 | -2% | 14% | 4% | .
Cn1cc(-c2coc3c(C(=O)NCc4cccs4)cccc23)cn1 | -1% | ? | ? | .
CCNc1ncc2nc(CCc3ccccc3)c(=O)n(Cc3cccc(OC)c3)c2n1 | . | -12% | -24% | .
COc1cccc(-c2ccc3ncnc(N(C)C)c3c2)c1 | . | ? | 21µM* | .
C=CCN(C(=O)CCC(=O)Nc1cc(C)on1)C(C(=O)NC(C)(C)C)c1ccc(OC)cc1 (stereo not given) | -1% | -3% | 2% | 3%
CC1(C)Cc2nc3sc4c(=O)n(CC(=O)NCc5ccccc5)cnc4c3cc2CO1 | ? | 3.7µM* | 4.6µM* | 4%
CC(SC(C)C(=O)NN=Cc1cccc(Cl)c1)C(=O)NN=Cc1cccc(Cl)c1 (stereo not given) | . | 16µM* | ? | .
SMILES | ClpP mod | TDP1 cell noCPT | TDP1 cell CPT | TDP1 block
CC(C)(C)c1cc(NC(=O)C2(C)CCN2C(=O)C2(c3ccccc3)CCCC2)no1 (stereo not given) | 3% | 15µM* | 15µM* | .
OCC1C2c3ccccc3C(c3ccccc32)C1CO (stereo not given) | . | ? | -1% | 0%
Cc1ccnc(NC(=O)/C=C/c2ccccc2[N+](=O)[O-])c1 | . | . | . | 1%
CCCN(CCC)c1nc(-c2ccccc2F)nc2ccccc12 | 0% | ? | -4% | -6%[12.3 µM]
CCc1ccc2c(CN(C)Cc3ccc(OC(F)F)c(OC)c3)cc(=O)oc2c1 | . | ? | 18µM* | .
CC(C)CC(=O)NC1(C(F)(F)F)C(=O)Nc2c1c(=O)[nH]c(=O)n2-c1ccccc1 (stereo not given) | -1% | . | . | 0%
O=C(NC(=S)N1CCN(Cc2ccccc2)CC1)c1cccnc1 | . | 21µM* | 16µM* | 3%
O=C(/C=C/c1c(Cl)cccc1Cl)NCc1ccco1 | -2% | 5.8µM* | ? | 1%
CC(NC(=O)c1cc2cc(F)ccc2[nH]1)c1ccccc1 (stereo not given) | 3% | ? | 18µM* | .
O=[N+]([O-])c1cccc(NC(=S)Nc2nc(-c3ccc(Cl)cc3Cl)cs2)c1 | . | . | . | 3%
COc1ccc(NS(=O)(=O)c2ccc3oc4ccccc4c3c2)cn1 | -2% | ? | 23µM* | 3%
CC(C)c1c(C(=O)NCc2ccncc2)cnn1-c1nccc(-c2cccs2)n1 | . | -19% | -12%[9.04 µM] | .
O=C(CCCN1C(=O)/C(=C/c2cccs2)SC1=S)Nc1cccc(O)c1 | . | 16µM* | 21µM* | .
CN[C@@H]1[C@H](O[C@H]2[C@H](O[C@H]3[C@H](O)[C@@H](O)[C@H](N=C(N)N)[C@@H](O)[C@@H]3N=C(N)N)O[C@@H](C)[C@]2(O)C=O)O[C@@H](CO)[C@H](O)[C@H]1O | . | 4% | 4% | 11%
COc1ccc(/C(C)=N/NC(=O)CNC(=O)c2cccnc2)cc1OC | . | -4% | 7% | .
COc1cc2cc(C(=O)Nc3ccccc3)c(N)nc2cc1OC | ? | 21µM* | ? | 0%
CC(C)Cn1c(=O)c2sccc2n2c(CCCC(=O)NCCc3ccc(Cl)cc3)nnc12 | ? | ? | ? | 3%
Cn1c(N)c(Br)c(-c2ccc(F)cc2)c(C#N)c1=O | 0% | -15% | 0% | 8%
CC(C)CCNC(=O)CN(Cc1ccco1)C(=O)c1snc(C(N)=O)c1N | . | -17% | 3% | -5%
COc1ccc(Cl)cc1C(=O)NCCS(=O)(=O)N1CCN(c2ccccc2F)CC1 | 0% | ? | ? | 0%
S=C(CN1CCCC1=S)NCCc1ccccc1 | . | -18% | -15% | .
O=C(CSCn1nnc2c(=O)[nH]c(Cc3ccc(F)cc3)nc21)Nc1ccccc1 | -3% | 6% | -1% | 9%
c1ccc(CNc2ncnc3c2ncn3Cc2ccccc2)cc1 | 1% | ? | ? | 0%
CN(C)CCCN1c2ccccc2Sc2ccc(Cl)cc21 | 2% | 23µM*! | 11µM*! | 11%
COCCOC(=O)c1c(C)oc2c1cc(NS(=O)(=O)c1ccc(Cl)c(C)c1)c1ccccc12 | 0% | 23µM* | ? | .
O=C(Nc1nnc(Cc2ccccc2F)s1)Nc1ccccc1F | 1% | -21% | ? | 1%
O=C(CSC1=NS(=O)(=O)c2cc(Cl)ccc2N1)Nc1cccc(F)c1 | -3% | -3% | -8% | 0%
